Several values for one entry are separate records, joined by “and”; a condition that tells them apart may be missing. Equal entries are not always repeated. Inconclusive results are not listed. Unmarked numbers belong to inactive results. Activity calls are given as the source filed them. Calls follow the shape of the dose curve; as a rule, active = well fitted curve in the direction sought with a large enough effect; inconclusive = small, poorly fitted or top-dose-only effect, or another doubt; inactive = no such curve, though single readings can be large; an effect the other way counts as inactive or inconclusive.
How the values were obtained:
[1] = Viability qHTS for spleen associated tyrosine kinase inhibitor (SYKi) naive MV4-11 cells (AID 1963823); also: nearly all actives have a fitted effect of over 40% in size; also: potency is read from the fitted curve at half-maximal effect
Procedure, shortened: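 SYK inhibitor-naive MV4-11 cells, 500 per well, exposed to compounds for 72 hr at 37 C, 5% CO2. Viability read as CellTiter-Glo luminescence after 10 min at room temperature.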

[2] = Viability qHTS for spleen associated tyrosine kinase inhibitor (SYKi) drug resistant MV4-11 cells (AID 1963824); also: nearly all actives have a fitted effect of over 35% in size; also: potency is read from the fitted curve at half-maximal effect
Procedure, shortened: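 CellTiter-Glo luminescence, read 10 min after reagent addition, reports viability after a 72 hr compound exposure. Cells are an MV4-11 line made resistant to SYK inhibition, seeded at 500 per well onto compound-containing plates.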

[3] = Quantitative highthroughput screen to assess conditional lethalithy of NOMO1 cells grown in RPMI1640 with untreated serum (RPMI+s) (AID 1963876); also: nearly all actives have a fitted effect of over 35% in size; also: potency is read from the fitted curve at half-maximal effect;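 as to Viability: 100% = DMSO wells and 0% = empty wells without cells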
Procedure, shortened: (§1)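 Each medium arm—HPLM with 10% dialyzed FBS, or RPMI1640 with 5 mM glucose and 10% untreated or dialyzed FBS—was screened against an 11-point, 3-fold compound titration for 48 h at 37 °C, with CellTiter-Glo luminescence as endpoint.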

[4] = Quantitative highthroughput screen to assess conditional lethalithy of NOMO1 cells grown in RPMI1640 with dialyzed fetal bovine serum (RPMI+ds) (AID 1963877);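 also: series mostly up to about 46 µM; 100% = DMSO control wells and 0% = empty wells; nearly all actives have a fitted effect of over 30% in size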
Procedure, shortened: as §1

[5] = Quantitative highthroughput screen to assess conditional lethalithy of SEM cells grown in Human Plasma-Like Medium with dialyzed fetal bovine serum (HPLM+ds) (AID 1963882); also: nearly all actives have a fitted effect of over 35% in size; also: potency is read from the fitted curve at half-maximal effect; as to Viability: series mostly up to about 46 µM
Procedure, shortened: as §1

[6] = Quantitative highthroughput screen to assess conditional lethalithy of SEM cells grown in RPMI1640 with dialyzed fetal bovine serum (RPMI+ds) (AID 1963884); also: nearly all actives have a fitted effect of over 35% in size; also: potency is read from the fitted curve at half-maximal effect;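 as to Viability: series mostly up to about 46 µM; 100% = DMSO control wells and 0% = empty wells without cells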
Procedure, shortened: as §1

[7] = Cellular viability qHTS for adrenocortical cancer (ACC) cell line NCI-H295R (AID 1963990); also: nearly all actives have a fitted effect of over 60% in size; also: potency is read from the fitted curve at half-maximal effect
Procedure, shortened: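 Viability of NCI-H295R after 48 h of treatment (final up to 46 uM) measured through cellular ATP luminescence.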

[8] = Quantitative highthroughput screen to assess conditional lethalithy of P12 Ichikawa cells grown in Human Plasma-Like Medium with dialyzed fetal bovine serum (HPLM+ds) (AID 1963879); conditions: Potency: viability; also: nearly all actives have a fitted effect of over 35% in size; also: potency is read from the fitted curve at half-maximal effect; as to Viability: series mostly up to about 46 µM
Procedure, shortened: as §1

[9] = Quantitative highthroughput screen to assess conditional lethalithy of P12 Ichikawa cells grown in RPMI1640 with dialyzed fetal bovine serum (RPMI+ds) (AID 1963880); conditions: Potency: P12-Ichikawa viability; also: nearly all actives have a fitted effect of over 35% in size; also: potency is read from the fitted curve at half-maximal effect;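 as to Viability: 100% = DMSO wells and 0% = empty wells on each plate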
Procedure, shortened: as §1

[10] = Quantitative highthroughput screen to assess conditional lethalithy of P12 Ichikawa cells grown in RPMI1640 with untreated serum (RPMI+s) (AID 1963881); conditions: Potency: viability; also: nearly all actives have a fitted effect of over 35% in size; also: potency is read from the fitted curve at half-maximal effect;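 as to Viability: series mostly up to about 46 µM; 100% = DMSO wells and 0% = empty wells without cells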
Procedure, shortened: as §1

[11] = Quantitative highthroughput screen to assess conditional lethalithy of SEM cells grown in RPMI1640 with unreated serum (RPMI+s) (AID 1963883); also: nearly all actives have a fitted effect of over 35% in size; also: potency is read from the fitted curve at half-maximal effect;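 as to Viability: 100% = DMSO wells and 0% = empty wells without cells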
Procedure, shortened: as §1

[12] = Cellular viability qHTS for adrenocortical cancer (ACC) cell line SW-13 (AID 1963989); conditions: SW-13 ACC cells viability, CellTiter-Glo, 48 h; activity (max response): stronger effect = lower value; also: nearly all actives have a fitted effect of over 65% in size; also: potency is read from the fitted curve at half-maximal effect;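 as to activity (max response): cells grown in serum-free medium with ITS supplement; % is scaled to controls: 0 for no effect and ±100 for the full control effect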
Procedure, shortened: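 Here, serum-free SW-13 cultures were dosed up to 46 uM. Following 48 h, ATP-dependent luminescence (CellTiter-Glo) reported viable cells, and logistic modeling produced IC50 values.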

[13] = Quantitative highthroughput screen to assess conditional lethalithy of NOMO1 cells grown in Human Plasma-Like Medium with dialyzed fetal bovine serum (HPLM+ds) (AID 1963878); also: nearly all actives have a fitted effect of over 35% in size; also: potency is read from the fitted curve at half-maximal effect;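 as to Viability: 100% = DMSO wells and 0% = empty wells on each plate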
Procedure, shortened: as §1

O=C1NC(=O)C(c2cnc3ccccn23)=C1c1cn2c3c(cccc13)CN(C(=O)N1CCOCC1)CC2
Potency [1]: 231 nM (active)
Potency [2]: 92 nM (active)
Potency [3]: inactive
Potency [4]: inactive
Potency [5]: 6.6 nM (active)
Potency [6]: 7.4 nM (active)
Potency [7]: inactive

CCc1c2c(nc3ccc(OC(=O)N4CCC(N5CCCCC5)CC4)cc13)-c1cc3c(c(=O)n1C2)COC(=O)[C@]3(O)CC
Potency [1]: 2.99 µM (active) and 263 nM (active)
Potency [2]: 2.66 µM (active) and 296 nM (active)
Potency [3]: 2960 nM (active)
Potency [8]: 1180 nM (active)
Potency [9]: 1180 nM (active)
Potency [10]: 833 nM (active)
Potency [5]: 2350 nM (active)
Potency [11]: 1870 nM (active)
Potency [6]: 1480 nM (active)
Potency [12]: 3.66 µM (active) and 3.55 µM (active)

CCn1c(-c2nonc2N)nc2cnc(Oc3cccc(NC(=O)c4ccc(OCCN5CCOCC5)cc4)c3)cc21
Potency [1]: 517 nM (active) and 934 nM (active)
Potency [2]: 3.66 µM (active) and 5.25 µM (active)
Potency [3]: 5900 nM (active)
Potency [13]: inactive
Potency [5]: 13200 nM (active)

Cc1ccc(NC(=O)c2ccc(CN3CCN(C)CC3)cc2)cc1Nc1nc(-c2cccnc2)cs1
Potency [1]: 11.6 µM (active) and 14.8 µM (active)
Potency [2]: 13 µM (active) and 13.2 µM (active)
Potency [3]: inactive
Potency [13]: 372 nM (active)
Potency [12]: 25.1 µM (active)

COc1cc(N2CCC(N(C)C)CC2)ccc1Nc1ncc(Cl)c(Nc2ccccc2P(C)(C)=O)n1
Potency [1]: 66.1 nM (active)
Potency [2]: 116 nM (active) and 148 nM (active)
Potency [3]: 2630 nM (active)
Potency [13]: 1050 nM (active)
Potency [10]: 2090 nM (active)
Potency [5]: 467 nM (active)
Potency [6]: 524 nM (active)
Potency [12]: 2 µM (active)
Potency [7]: 8.91 µM (active)

CCOc1ccc(Nc2nc(-c3c(C)nc4ccccn34)cs2)cc1
Potency [1]: 41.1 nM (active) and 33.2 nM (active)
Potency [2]: 41.1 nM (active) and 29.5 nM (active)
Potency [3]: 83.3 nM (active)
Potency [8]: 46.9 nM (active)
Potency [10]: 59 nM (active)
Potency [11]: 46.9 nM (active)
Potency [6]: 105 nM (active)
Potency [7]: 0.708 µM (active)

CN(C)CCCNC(=O)c1ccc(-c2cc(O)c3ncccc3c2)cc1
Potency [1]: 5800 nM (active)
Potency [2]: 5.17 µM (active) and 14.8 µM (active)
Potency [3]: inactive
Potency [8]: inactive
Potency [9]: inactive
Potency [7]: 12.6 µM (active)

CC[C@H](C)n1cc(C)c2c(C(=O)NCc3c(C)cc(C)[nH]c3=O)cc(-c3ccc(N4CCNCC4)nc3)cc21
Potency [1]: 7420 nM (active)
Potency [2]: 10500 nM (active)
Potency [3]: inactive
Potency [8]: inactive
Potency [9]: inactive
Potency [10]: inactive
Potency [5]: inactive
Potency [11]: inactive
Potency [6]: inactive
Potency [7]: 28.2 µM (active)

O=C(O)Cn1nnc(-c2cc(N3CCC(Oc4cc(F)ccc4Br)CC3)no2)n1
Potency [1]: inactive
Potency [2]: 103 nM (active)
Potency [3]: 1050 nM (active)
Potency [8]: 9350 nM (active)
Potency [9]: 11800 nM (active)
Potency [11]: inactive
Potency [6]: inactive
Potency [7]: inactive

CC(C)(S)[C@@H](N)C(=O)O
viability (% of control) [1]: 88.9% [at 4.97 µM]
viability, % of control [2]: 89% [at 4.97 µM]
Potency [3]: inactive
Potency [8]: inactive
activity (max response) [12]: 0.215%

NC(N)=NC(=O)c1nc(Cl)c(N)nc1N
Potency [1]: 5.39 µM (active) and 841 nM (active)
Potency [2]: 12.1 µM (active) and 668 nM (active)
Potency [3]: 935 nM (active)
Potency [9]: 13200 nM (active)
Potency [10]: 4690 nM (active)
Potency [5]: inactive
Potency [11]: inactive
Potency [6]: inactive
activity (max response) [12]: -8.19% and -7.03%

O=C(C1CCCCC1)N1CC(=O)N2CCc3ccccc3C2C1 (stereo not drawn)
Potency [1]: inactive
Potency [2]: inactive
Potency [3]: inactive
Potency [13]: inactive
Potency [11]: 332 nM (active)
activity (max response) [12]: -9.94% and -6.75%
Potency [7]: inactive

COc1cc2ncn(-c3cc(OCc4ccccc4C(F)(F)F)c(C(N)=O)s3)c2cc1OC
Potency [1]: 355 nM (active) and 662 nM (active)
Potency [2]: 282 nM (active) and 263 nM (active)
Potency [3]: 2640 nM (active)
Potency [8]: 1320 nM (active)
Potency [9]: 2350 nM (active)
Potency [10]: 2090 nM (active)
Potency [11]: 2090 nM (active)
Potency [6]: 2640 nM (active)
Potency [12]: 1.26 µM (active)

CCCCc1oc2ccc(NS(C)(=O)=O)cc2c1C(=O)c1ccc(OCCCN(CCCC)CCCC)cc1
Potency [1]: 6.68 µM (active) and 2.59 µM (active) and 6.61 µM (active)
Potency [2]: 2.99 µM (active) and 2.91 µM (active) and 6.61 µM (active)
Potency [3]: 1180 nM (active)
Potency [8]: 8330 nM (active)
Potency [9]: 9350 nM (active)
Potency [10]: 8330 nM (active)
Potency [12]: 11.6 µM (active) and 3.98 µM (active)
Potency [7]: 4.11 µM (active) and 4.47 µM (active)

Nc1ccn([C@@H]2O[C@H](CO)[C@@H](O)[C@H]2O)c(=O)n1
Potency [1]: inactive
Potency [2]: inactive
Potency [3]: 74.3 nM (active)
Potency [13]: 16.6 nM (active)
Potency [6]: inactive
activity (max response) [12]: 10.2%
Potency [7]: inactive

N#Cc1c(NC(=O)c2cccc3ccccc23)sc2c1CCCC2
Potency [1]: 116 nM (active)
Potency [2]: 186 nM (active)
Potency [3]: 935 nM (active)
Potency [8]: 590 nM (active)
Potency [10]: 662 nM (active)
Potency [5]: 469 nM (active)
Potency [11]: 418 nM (active)
Potency [6]: 372 nM (active)
Potency [12]: 0.282 µM (active)
Potency [7]: 0.562 µM (active)
